Among all 48,000 compounds or so, about 13,000 (27%) showed an effect of 50% or more. This is one part of the list.

The test system of the experiment is Wolbachia pipientis. The experiment in a line: Anti-Wolbachia Cell-Based Screen. Further details: scale not given: in the data most compounds retested in dose-response had high values. The format is functional. The note with it: 5 µM.
Consider `O=C(c1cccn1Cc1cccs1)N1CCSCC1`, for which the “Percent Effect” value is on record as 87.27%.
Turning to `Cc1ccccc1C(=O)N1C[C@@H]2COC[C@]2(COCc2cccnc2)C1.O=C(O)C(F)(F)F`, the “Percent Effect” value is given as -1.339%.
Take `CC(C)n1cc(C(=O)N2CCC(n3cc(C(C)(C)C)nn3)CC2)cn1`: the “Percent Effect” value was determined as 5.915%.
The figure for `O=C(NCCCn1ccnc1)NCC(c1ccco1)N1CCCCC1` (centres undefined) is 152.2%; for `O=C(C1CCOCC1)N1C[C@@H]2C[C@@H](c3nc(C4CC4)cs3)O[C@@H]2C1.O=C(O)C(F)(F)F` it is 2.3%; for `CC(C)C(C)(C#N)NC(=O)Cn1cc(I)cn1` (centres undefined) it is 3.38%.
Take `CC(NC(=O)N1CCC(n2cncn2)CC1)c1ccc(F)cc1F` (centres undefined): the “Percent Effect” value is -3.93%.
Regarding `CCc1ccccc1OC1CN(C(=O)CN(C)Cc2cccnc2)C1`, the “Percent Effect” value is listed as -4.322%.
On to `Cc1cc(C)n(CC2CN(Cc3nc(C4CC4)no3)CCO2)n1` (centres undefined), for which the “Percent Effect” value is recorded as 104.8%.
Turning to `Cc1nc(CNCc2ccc(N3CCN(C)CC3)nc2)cs1`, the “Percent Effect” value was -1.26%.
As to `COc1cccc(SCC(=O)N2CCC(N3CCCC(O)C3)CC2)c1` (centres undefined), the “Percent Effect” value was 2.194%.
In the case of `Cn1cc(C[C@H]2[C@@H](O)CCN2C(=O)c2ccc[nH]2)cn1`, the “Percent Effect” value is on record as -3.734%.
For the molecule `CCc1ccc(OCC(O)CN2CCN(CCO)CC2)cc1.Cl.Cl` (centres undefined), the “Percent Effect” value stood at 85.64%.
For the molecule `Cc1ccc(CN2CC[C@H]3OCC[C@@]3(COCC(=O)N(C)C)C2)s1.O=C(O)C(F)(F)F`, the “Percent Effect” value is -46.75%.
The figure for `Fc1ccc(OCc2nnc([C@H]3CCN(Cc4ccccn4)C3)o2)cc1` is 11.6%; for `Cc1sc2nc(C(F)(F)F)nc(N3CCC(NS(C)(=O)=O)CC3)c2c1C` it is 11.4%; for `COc1ccc(CN2CCCn3cnc(COCC4CC4)c3C2)cc1.O=C(O)C(F)(F)F` it is -1.756%.
For `CN(C)c1ncnc2c1CCN(C(=O)c1cccnc1)CC2.O=C(O)C(F)(F)F` the value was 9.198%.
`CCn1cc(S(=O)(=O)N(C)Cc2c(Br)cnn2CC)c(C)n1`: the “Percent Effect” value was 5.348%.
Consider `Cc1nccc(-c2ccccc2)c1C(=O)N1CC[C@](C)(O)[C@H](C)C1`, for which the “Percent Effect” value is -6.254%.
As for `COc1ccc(NC(=O)Cn2ccc3c(=O)n(C)ccc32)cc1OC`, the “Percent Effect” value stood at 174.8%.
In the case of `CCn1ncnc1C1CC(=O)NCc2nc(N)sc21` (centres undefined), the “Percent Effect” value stood at 74.2%.
The figure for `Cc1cnc(N2Cc3nccn3CC(Cn3nc(C)nc3C)C2)nc1` (centres undefined) is 1.951%.
The figure for `COCCN1CCc2ncnc(OC(C)C)c2CC1.O=C(O)C(F)(F)F` is 107.2%; for `CC1(C)[C@H](Cc2cc(CO)on2)C[C@@H]1N(CC1CC1)CC1CC1` it is 3.295%; for `O=C(O)[C@@H]1CN(C(=O)Cc2ccccc2Cl)C[C@H]1C1CC1` it is 117.2%.
With `CCS(=O)(=O)NC1CCCN(c2cc(C)ccc2F)C1=O` (centres undefined), the “Percent Effect” value is -7.776%.
Regarding `O=C(NCCCn1cccn1)NCC(c1ccco1)N1CCCC1` (centres undefined), the “Percent Effect” value was 116.5%.
For `CN(CC(=O)NCCc1cc2ccccc2o1)S(C)(=O)=O` the value was 6.714%; for `CCCN(Cc1nccn1C)C(=O)c1cc(C)nc(C)n1`, -2.808%; for `COC(=O)c1ccc(CN(C(C)C)C(C)C)o1.Cl`, -10.72%.
For `O=C(NC1CC1)C1CNCCN1C(=O)CCc1ccc2c(c1)OCO2` (centres undefined) the value was 13.7%; for `COc1cccc(-n2ccc3nc(N4CCCC4)ncc3c2=O)c1`, -5.391%.
`CCc1cccc(NS(=O)(=O)c2cc3c(c(C(=O)O)c2)OCCO3)c1`: the “Percent Effect” value is reported as 10.09%.
For the molecule `CCCc1nnc(N2CCN(C3CCCC3)CC2)o1`, the “Percent Effect” value is recorded as -0.2431%.
Turning to `O=C(NCc1ccco1)[C@H]1C[C@H]2OCC[C@H]2N(S(=O)(=O)C2CC2)C1`, the “Percent Effect” value was found to be -11.11%.
Regarding `Cl.O[C@@H]1CN(Cc2ccc(F)c(F)c2)CC[C@H]1NCc1ccccn1`, the “Percent Effect” value is reported as 84.03%.
With `Cc1ccc(N2C[C@H](C(=O)NCC3CC3)[C@@H]3CCO[C@@H]3C2)nn1.O=C(O)C(F)(F)F`, the “Percent Effect” value is given as 0.6774%.
For `CCCC(C(=O)NC1CCN(S(C)(=O)=O)CC1)n1cccc1` (centres undefined) the value was -3.816%; for `CCS(=O)(=O)c1ccc2oc([C@H]3CCN(CC4CCCCC4)C3)nc2c1`, -4.53%.
For `O=C(O)CN1CCC2(CCc3ccccc32)CC1` the value was -5.092%.
The figure for `CSc1ccc(-c2cc(CN)nc3ccnn23)cc1.Cl` is 95%; for `O=C(O)C(F)(F)F.O=C(O)C(F)(F)F.c1csc(CN2CCOCC3(CCN(C4CCOCC4)C3)C2)n1` (centres undefined) it is 4.386%; for `Cc1nc[nH]c1-c1nccn1-c1ccc(C(N)=O)c(N2CCCC2)c1` it is 8.513%.
Take `CCN(CC)C(=O)c1nc2c(s1)CCN(Cc1cccc(OC)c1)CC2.O=C(O)C(F)(F)F`: the “Percent Effect” value is on record as -1.01%.
For `OCc1cccc(CNCc2cccc3c2OCCO3)c1` the value was 91.71%; for `Cc1noc2ncc(S(=O)(=O)Nc3cc(C(C)(C)C)n[nH]3)cc12`, -0.8197%; for `Cc1[nH]c2ccc(CNC(=O)c3ccc(CN4CCCC4)o3)cc2c1C`, 16.58%.
Take `Cc1ccc(N2CCCC(NCC(=O)NC3CCOCC3)C2)nn1` (centres undefined): the “Percent Effect” value is 0.2085%.
For `Cc1cccn2c(CNC(C)CCn3cccn3)cnc12` (centres undefined), the “Percent Effect” value is -12.69%.
With `COc1ccc(S(=O)(=O)N2CC(CC(=O)O)c3ccccc32)cc1` (centres undefined), the “Percent Effect” value is listed as -7.807%.
For `COc1cccc(CC(=O)N2CCc3nc(C(N)=O)sc3CC2)c1` the value was -1.696%.
The figure for `C[C@@H](CO)NC(=O)c1ccc2nc(NS(C)(=O)=O)sc2c1` is 93.82%; for `CC(C)n1ccnc1CN1CCCN(C(=O)COC2CCCC2)CC1` it is -4.301%.

Source of the values: ChEMBL document CHEMBL3988442, “University of Dundee, Small-Polar-MMV Screening Library” (2021).
